Measured values taken from the supplement of paper PMC8253809.
Values joined by “and” are separate entries in the source; they are usually repeats but may differ in a detail not shown here. Identical values can stand only once.

Key:
Experiment in all cases: growth inhibition (% activity, log2 RLU normalised to DMSO / staurosporine); higher = more growth inhibition
Conditions in all cases: 33 µM
DIPGX29 = test system: DIPGX29 (H3.3 K27M diffuse intrinsic pontine glioma line)
Outline: (§1)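 On Geltrex-coated 384-well plates, pHGG cell lines and H9-derived neural stem cells were grown with approved drugs pinned in at a single final concentration of about 33 μM, in triplicate, for 7 days at 37 °C, 5% CO2. Per-plate normalisation of log2-transformed CellTiter-Glo luminescence to % activity between solvent and positive control wells followed. Each growth-inhibition value is the median over the replicates.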

DIPGX37 = test system: DIPGX37 (H3.3 K27M diffuse intrinsic pontine glioma line)
Outline: as §1

DIPGX7 = test system: DIPGX7 (H3.3 K27M diffuse intrinsic pontine glioma line)
Outline: as §1

DIPGX9 = test system: DIPGX9 (diffuse intrinsic pontine glioma line)
Outline: as §1

HGGX39 = test system: HGGX39 (paediatric high-grade glioma line)
Outline: as §1

HGGX6 = test system: HGGX6 (H3.3 G34R paediatric high-grade glioma line)
Outline: as §1

HNSC = test system: HNSC
Outline: as §1

SUDIPGIV = test system: SUDIPGIV (diffuse intrinsic pontine glioma line)
Outline: as §1

SUDIPGVI = test system: SUDIPGVI (diffuse intrinsic pontine glioma line)
Outline: as §1

SUDIPGXIII = test system: SUDIPGXIII (diffuse intrinsic pontine glioma line)
Outline: as §1

Question: Which results are given for `CC#CCn1c(N2CCC[C@@H](N)C2)nc2c1c(=O)n(Cc1nc(C)c3ccccc3n1)c(=O)n2C`?
Answer: growth inhibition (DIPGX29): -0.103%; growth inhibition (DIPGX37): -1.17%; growth inhibition (DIPGX7): -2.97%; growth inhibition (DIPGX9): -0.000837%; growth inhibition (HGGX39): 0.6%; growth inhibition (HGGX6): -0.836%; growth inhibition (HNSC): -2.39%; growth inhibition (SUDIPGIV): -2.46%; growth inhibition (SUDIPGVI): -1.81%; growth inhibition (SUDIPGXIII): -0.213%

Question: With `Cc1cc(C2CCCCC2)n(O)c(=O)c1` as the molecule, how does the growth inhibition (DIPGX29) read?
Answer: 68.5% and 63.3%

Question: And the growth inhibition (DIPGX37)?
Answer: 7.69% and 8.51%

Question: What about the growth inhibition (DIPGX7) of the same molecule?
Answer: 54.5% and 43.2%

Question: And the growth inhibition (DIPGX9)?
Answer: 68.8% and 56.5%

Question: What about the growth inhibition (HGGX39) of the same molecule?
Answer: 8.59% and 9.1%

Question: And the growth inhibition (HGGX6)?
Answer: 67.5% and 63.6%

Question: And the growth inhibition (HNSC)?
Answer: 81.5% and 63.9%

Question: And the growth inhibition (SUDIPGIV)?
Answer: 13.4% and 8.52%

Question: And the growth inhibition (SUDIPGVI)?
Answer: -4.21% and -2.85%

Question: And the growth inhibition (SUDIPGXIII)?
Answer: 21.3% and 10.6%

Question: Which results are given for `CCc1oc2ccccc2c1C(=O)c1cc(Br)c(O)c(Br)c1`?
Answer: growth inhibition (DIPGX29): -0.0876%; growth inhibition (DIPGX37): 0.798%; growth inhibition (DIPGX7): -0.0754%; growth inhibition (DIPGX9): -1.64%; growth inhibition (HGGX39): -0.416%; growth inhibition (HGGX6): 0.0697%; growth inhibition (HNSC): -1.55%; growth inhibition (SUDIPGIV): -0.229%; growth inhibition (SUDIPGVI): 0.671%; growth inhibition (SUDIPGXIII): 2.79%

Question: Which results are given for `CCN(CC)CCOC(=O)C(c1ccccc1)c1ccccc1`?
Answer: growth inhibition (DIPGX29): 3.33%; growth inhibition (DIPGX37): 2.41%; growth inhibition (DIPGX7): 3.35%; growth inhibition (DIPGX9): 1.46%; growth inhibition (HGGX39): 2.96%; growth inhibition (HGGX6): 2.47%; growth inhibition (HNSC): 6.35%; growth inhibition (SUDIPGIV): 0.181%; growth inhibition (SUDIPGVI): 3%; growth inhibition (SUDIPGXIII): -1.28%

Question: Which growth inhibition (DIPGX29) does the source give for `Cc1ccccc1C(OCCN(C)C)c1ccccc1` (stereo not given) here?
Answer: -0.515%

Question: And the growth inhibition (DIPGX37)?
Answer: 0.826%

Question: What about the growth inhibition (DIPGX7) of the same molecule?
Answer: -0.00592%

Question: What about the growth inhibition (DIPGX9) of the same molecule?
Answer: 1.44%

Question: What about the growth inhibition (HGGX39) of the same molecule?
Answer: 2.28%

Question: What about the growth inhibition (HGGX6) of the same molecule?
Answer: 1.66%

Question: And the growth inhibition (HNSC)?
Answer: -1.91%

Question: What about the growth inhibition (SUDIPGIV) of the same molecule?
Answer: 0.0322%

Question: And the growth inhibition (SUDIPGVI)?
Answer: 0.905%

Question: What about the growth inhibition (SUDIPGXIII) of the same molecule?
Answer: 1.58%

Question: Which results are given for `OCC(O)CN1CCN(c2ccccc2)CC1` (stereo not given)?
Answer: growth inhibition (DIPGX29): -2.77%; growth inhibition (DIPGX37): -0.131%; growth inhibition (DIPGX7): -2.09%; growth inhibition (DIPGX9): -1.86%; growth inhibition (HGGX39): -1.17%; growth inhibition (HGGX6): -1.7%; growth inhibition (HNSC): -3.11%; growth inhibition (SUDIPGIV): -1.45%; growth inhibition (SUDIPGVI): -3.65%; growth inhibition (SUDIPGXIII): -0.744%

Question: What does the source list for `CC(C)NCC(O)c1ccc(NS(C)(=O)=O)cc1` (stereo not given)?
Answer: growth inhibition (DIPGX29): -1.59%; growth inhibition (DIPGX37): 1.48%; growth inhibition (DIPGX7): 1.46%; growth inhibition (DIPGX9): 0.414%; growth inhibition (HGGX39): 0.329%; growth inhibition (HGGX6): -2.93%; growth inhibition (HNSC): 9.65%; growth inhibition (SUDIPGIV): 3.05%; growth inhibition (SUDIPGVI): 2.59%; growth inhibition (SUDIPGXIII): -1.17%

Question: With `Cn1c(CNc2ccc(C(=N)N)cc2)nc2cc(C(=O)N(CCC(=O)O)c3ccccn3)ccc21` as the molecule, how does the growth inhibition (DIPGX29) read?
Answer: 0.681%

Question: What about the growth inhibition (DIPGX37) of the same molecule?
Answer: 3.45%

Question: And the growth inhibition (DIPGX7)?
Answer: 1.05%

Question: What about the growth inhibition (DIPGX9) of the same molecule?
Answer: 3.29%

Question: What about the growth inhibition (HGGX39) of the same molecule?
Answer: 2.01%

Question: And the growth inhibition (HGGX6)?
Answer: -1.53%

Question: What about the growth inhibition (HNSC) of the same molecule?
Answer: 6.58%

Question: And the growth inhibition (SUDIPGIV)?
Answer: 1.54%

Question: What about the growth inhibition (SUDIPGVI) of the same molecule?
Answer: 0.719%

Question: And the growth inhibition (SUDIPGXIII)?
Answer: -0.457%

Question: What does the source list for `Nc1ccn([C@H]2CC[C@@H](CO)O2)c(=O)n1`?
Answer: growth inhibition (DIPGX29): 1.28%; growth inhibition (DIPGX37): 0.314%; growth inhibition (DIPGX7): 0.245%; growth inhibition (DIPGX9): 2.8%; growth inhibition (HGGX39): 6.49%; growth inhibition (HGGX6): 1.48%; growth inhibition (HNSC): 17.8%; growth inhibition (SUDIPGIV): 15.2%; growth inhibition (SUDIPGVI): 0.499%; growth inhibition (SUDIPGXIII): 1.84%

Question: Which growth inhibition (DIPGX29) does the source give for `CO[C@H]1C(=O)[C@]2(C)[C@@H](OC)C[C@H]3OC[C@@]3(OC(C)=O)[C@H]2[C@H](OC(=O)c2ccccc2)[C@]2(O)C[C@H](OC(=O)[C@H](O)[C@@H](NC(=O)OC(C)(C)C)c3ccccc3)C(C)=C1C2(C)C` here?
Answer: 6.45%

Question: And the growth inhibition (DIPGX37)?
Answer: 5.31%

Question: What about the growth inhibition (DIPGX7) of the same molecule?
Answer: 8.93%

Question: And the growth inhibition (DIPGX9)?
Answer: 18.4%

Question: What about the growth inhibition (HGGX39) of the same molecule?
Answer: 26.1%

Question: What about the growth inhibition (HGGX6) of the same molecule?
Answer: 12.9%

Question: And the growth inhibition (HNSC)?
Answer: 70.7%

Question: And the growth inhibition (SUDIPGIV)?
Answer: 22.5%

Question: What about the growth inhibition (SUDIPGVI) of the same molecule?
Answer: 3.28%

Question: What about the growth inhibition (SUDIPGXIII) of the same molecule?
Answer: 2.32%

Question: For `COC(=O)[C@H](Cc1ccccc1)NC(=O)[C@@H](N)CC(=O)O`, which growth inhibition (DIPGX29) is on record?
Answer: -2.32%

Question: And the growth inhibition (DIPGX37)?
Answer: -1.81%

Question: And the growth inhibition (DIPGX7)?
Answer: -2.17%

Question: What about the growth inhibition (DIPGX9) of the same molecule?
Answer: -2.28%

Question: And the growth inhibition (HGGX39)?
Answer: -1.24%

Question: And the growth inhibition (HGGX6)?
Answer: 0.801%

Question: What about the growth inhibition (HNSC) of the same molecule?
Answer: -5.7%

Question: And the growth inhibition (SUDIPGIV)?
Answer: -2.58%

Question: And the growth inhibition (SUDIPGVI)?
Answer: -1.43%

Question: And the growth inhibition (SUDIPGXIII)?
Answer: -6.7%
